Compounds without any hit were thinned out: in the full panel of roughly 83,000, 20% have a hit.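 Assay: single dose, 48 h. Readout: percent growth (0 = no net growth; negative = cell death). Active: <10.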 A number with no mark means an inactive call. The source made the active and inactive calls.
Legend:
Test in all cases: NCI-60 one-dose screen, 48 h (100 = growth as untreated, 0 = no growth, -100 = all killed)
Details in all cases: 10 µM unless noted
NCI-H23 lung = system: NCI-H23 lung
NCI-H226 lung = system: NCI-H226 lung
NCI-H322M lung = system: NCI-H322M lung
HOP-62 NSCLC = system: HOP-62 NSCLC
NCI-H460 lung = system: NCI-H460 lung
HOP-92 NSCLC = system: HOP-92 NSCLC
NCI-H522 lung = system: NCI-H522 lung
A549/ATCC NSCLC = system: A549/ATCC NSCLC
786-0 renal = system: 786-0 renal
COLO 205 colon = system: COLO 205 colon
DU-145 prostate = system: DU-145 prostate
K-562 leukemia = system: K-562 leukemia
MALME-3M melanoma = system: MALME-3M melanoma
MDA-MB-231 breast = system: MDA-MB-231 breast
RXF 393 renal = system: RXF 393 renal
SF-268 CNS = system: SF-268 CNS
SF-295 CNS = system: SF-295 CNS
SF-539 CNS = system: SF-539 CNS
UACC-257 melanoma = system: UACC-257 melanoma
M14 melanoma = system: M14 melanoma

Row | SMILES | growth (NCI-H23 lung) | growth (NCI-H226 lung) | growth (NCI-H322M lung) | growth (HOP-62 NSCLC) | growth (NCI-H460 lung) | growth (HOP-92 NSCLC) | growth (NCI-H522 lung) | growth (A549/ATCC NSCLC) | growth (786-0 renal) | growth (COLO 205 colon) | growth (DU-145 prostate) | growth (K-562 leukemia) | growth (MALME-3M melanoma) | growth (MDA-MB-231 breast) | growth (RXF 393 renal) | growth (SF-268 CNS) | growth (SF-295 CNS) | growth (SF-539 CNS) | growth (UACC-257 melanoma) | growth (M14 melanoma)
1 | C#C[C@]1(O)CC[C@H]2[C@@H]3CC=C4c5nc(N)sc5CC[C@]4(C)[C@H]3CC[C@@]21C | 78% | 83.8% | 79.7% | 62.5% | 86.9% | 62.2% | 56.6% | 65.9% | -0.771% (active) | 80.5% | 71.2% | 29.7% | 42.1% | 45.4% | -22.4% (active) | 62.8% | -43.6% (active) | -32% (active) | 72.8% | 81.1%
2 | C[C@]12CCc3c(ccc4cc(O)ccc34)[C@@H]1CC[C@H]2O | 95.7% | 91.9% | 105% | 103% | 102% | 84.1% | 88.3% | 108% | 104% | 108% | 104% | 94.9% | 101% | 88.3% | 97.2% | 91.4% | 84.9% | 91% | 102% | 101%
3 | C[C@]12CCc3nc(Nc4ccccc4)sc3C1=CC[C@@H]1[C@@H]2CC[C@]2(C)/C(=N/NC(N)=S)CC[C@@H]12 | 59.7% | 15.6% | 81.9% | 68.2% | 70.3% | 85.4% | 32.5% | 43.1% | -49.8% (active) | 58.1% | 36.3% | 9.46% (active) | 69.5% | 56.3% | -8.56% (active) | 49.3% | 21.2% | 37.3% | 67.9% | 73.1%
4 | O=C(OCc1ccc2c(Cl)cc(Cl)c(O)c2n1)N1CCNCC1 | 47.1% | 42.2% | 47.1% | 22.9% | 15.4% | 44.9% | 42.4% | 17.3% | 61.1% | 54.3% | 47.7% | 19.1% | 64.6% | 54.3% | 45.4% | 35% | 24.2% | 52.4% | 40.5% | 43.6%
5 | NC(=O)CC1C=CCC1 (stereo not given) | 94.5% | 99.4% | 108% | 103% | 101% | 106% | 97.9% | 80.1% | 96.5% | 114% | 102% | 96% | 97.8% | 102% | 111% | 102% | 98.3% | 93.3% | 90.4% | 102%
6 | CC1(C)[C@@H](NOCCCN)CC[C@]2(C)[C@H]3C(=O)C=C4[C@@H]5C[C@](C)(C(=O)O)CC[C@]5(C)CC[C@@]4(C)[C@]3(C)CC[C@@H]12 | -39.4% [100 µM] (active) | -44.8% [100 µM] (active) | -94.4% [100 µM] (active) | -84.4% [100 µM] (active) | -67.2% [100 µM] (active) | -71.8% [100 µM] (active) | -57.7% [100 µM] (active) | -27.4% [100 µM] (active) | -78.6% [100 µM] (active) | -68.2% [100 µM] (active) | -49.8% [100 µM] (active) | -8.83% [100 µM] (active) | -100% [100 µM] (active) | -88.4% [100 µM] (active) | -54.3% [100 µM] (active) | -51.8% [100 µM] (active) | -56.3% [100 µM] (active) | -93.5% [100 µM] (active) | -44.5% [100 µM] (active) | -20.3% [100 µM] (active)
7 | C#C[C@]1(O)CC[C@H]2[C@@H]3CC=C4c5nc(Nc6ncccn6)sc5CC[C@]4(C)[C@H]3CC[C@@]21C | 77.8% | 68.8% | 74.3% | 38.3% | 31.2% | 52.2% | 81% | 43.4% | -45.2% (active) | 92.4% | 61.1% | 33.8% | 47.6% | 34.2% | -59.1% (active) | 29.5% | -66.2% (active) | -50.1% (active) | -16% (active) | 43.8%
8 | CCOC(=O)c1sc2nc(-c3cc(OC)c(OC)c(OC)c3)nc(N3CCOCC3)c2c1C | 27.6% | 44.7% | 48.2% | 77.1% | 17.5% | -15% (active) | 12.1% | 28.9% | 51.8% | 26.5% | 48.3% | 24.2% | 9.78% (active) | 44.9% | 32.3% | 40.1% | 40.3% | 50.4% | 51.7% | 38.4%
9 | O=C1CC(c2ccccc2)Cc2nc3ccc(Cl)cc3cc21 (stereo not given) | 36.4% | 20.8% | 39.8% | 35.9% | 3.33% (active) | 39.3% | 3.02% (active) | 23.3% | 37.6% | -31.7% (active) | 0.185% (active) | 6.83% (active) | 34% | 19.5% | 21.8% | 45.2% | -3.44% (active) | -12% (active) | 69.1% | 8.98% (active)
10 | COC(=O)c1cc2c(=O)[nH]cc3c2c(n1)CCC3 | 106% | 112% | 108% | 97.4% | 101% | 76.8% | 102% | 101% | 101% | 106% | 116% | 99.3% | 99.3% | 106% | 100% | 100% | 112% | 97.3% | 102% | 104%
11 | C=C(CN=[N+]=[N-])[C@@H]1CC[C@]2(C)[C@H](CC[C@@H]3[C@H]4[C@H]5OC(=O)[C@@]4(CCC5(C)C)CC[C@]32C)[C@@]1(C)CCC#N | 82.2% [100 µM] | 83.1% [100 µM] | 96.9% [100 µM] | 90.9% [100 µM] | 73.5% [100 µM] | 65% [100 µM] | 70.2% [100 µM] | 78.6% [100 µM] | 87.9% [100 µM] | 100% [100 µM] | 98.2% [100 µM] | 45.6% [100 µM] | 90.1% [100 µM] | 48.9% [100 µM] | 108% [100 µM] | 92.9% [100 µM] | 96.7% [100 µM] | 88% [100 µM] | 77.2% [100 µM] | 69.1% [100 µM]
12 | O=C1CC(C(F)(F)F)Cc2nc3ccc(Br)cc3cc21 (stereo not given) | 83.3% | 87.6% | 78.2% | 87.1% | 87.8% | 85.8% | 84.8% | 91.8% | 96.4% | 100% | 102% | 79.1% | 84.1% | 82.4% | 91.1% | 88.4% | 90.2% | 93.9% | 106% | 90.7%
13 | O=C(CSc1nccc(Nc2ccc(S(=O)(=O)Nc3ccccn3)cc2)n1)c1ccc(Cl)cc1 | 80.3% | 89% | 104% | 83.5% | 104% | 92.8% | 75.4% | 105% | 102% | 110% | 103% | 86.6% | 112% | 85.8% | 106% | 95.1% | 98.2% | 95.3% | 91.3% | 107%
14 | CNC(=O)c1cc(Oc2cccc3nc(NC(=O)Nc4cc(C(F)(F)F)cc(C(F)(F)F)c4)ccc23)ccn1 | 50.8% | 43.1% | 25.5% | 6.73% (active) | 34.9% | -23.7% (active) | 24.3% | 18.6% | -35.6% (active) | 53.9% | 45.4% | 71.9% | 21.3% | 23.3% | 27.5% | 36.1% | 30.3% | 38.9% | 57.7% | 35.5%
15 | COc1ccc2nc3c(cc2c1)C(=O)CC(C(F)(F)F)C3 (stereo not given) | 50.5% | 39.8% | 37.4% | 47.7% | 10.5% | 66.2% | 31.1% | 39.3% | 53.7% | 9.86% (active) | 4.31% (active) | 16.7% | 49.6% | 60% | -1.91% (active) | 57.4% | 45.3% | 22.6% | 82% | 8.65% (active)
